According to PubChem BioAssay (NCATS):
Records with an inconclusive call do not appear. The source made the active and inactive calls. Unless noted, calls follow the shape of the dose curve; as a rule, active = well fitted curve in the direction sought with a large enough effect; inconclusive = small, poorly fitted or top-dose-only effect, or another doubt; inactive = no such curve, though single readings can be large; an effect the other way counts as inactive or inconclusive.

Tests used:
[1] = target: Lysosomal acid glucosylceramidase (Homo sapiens) (UniProt P04062); test: Glucocerebrosidase-p2 (AID 348; in the data active = potency below about 10 µM; also: potency is read from the fitted curve at half-maximal effect); details: purified GBA, blue fluorogenic substrate, 40 min
Chain of Lysosomal acid glucosylceramidase (Homo sapiens) (P04062 whole entry, looked up): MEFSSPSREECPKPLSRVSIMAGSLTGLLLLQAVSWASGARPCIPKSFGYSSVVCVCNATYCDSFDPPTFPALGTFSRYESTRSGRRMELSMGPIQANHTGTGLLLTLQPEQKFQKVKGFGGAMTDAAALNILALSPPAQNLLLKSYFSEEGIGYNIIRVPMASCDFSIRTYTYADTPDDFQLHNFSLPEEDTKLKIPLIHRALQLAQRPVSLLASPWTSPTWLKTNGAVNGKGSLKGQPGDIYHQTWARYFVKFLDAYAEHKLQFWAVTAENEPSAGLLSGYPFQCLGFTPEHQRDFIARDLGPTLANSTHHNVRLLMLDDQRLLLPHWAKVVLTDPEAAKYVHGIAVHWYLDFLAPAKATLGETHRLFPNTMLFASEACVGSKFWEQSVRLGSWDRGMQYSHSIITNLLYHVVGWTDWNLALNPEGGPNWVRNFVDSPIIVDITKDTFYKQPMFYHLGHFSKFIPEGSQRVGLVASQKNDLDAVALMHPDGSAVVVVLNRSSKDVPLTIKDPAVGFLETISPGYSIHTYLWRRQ
Summary of the method: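 Normal human glucocerebrosidase (0.2 nM) with blue fluorogenic substrate (80 uM final) in citrate/phosphate pH 5.9 with 10mM sodium taurocholate, 0.01% tween-20; 40 min RT, NaOH/glycine stop; fluorescence Ex 365/Em 440; AC50 from a titration from 0.6 nM upwards.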

[2] = NFAT Signaling Pathway (AID 444; active = well fitted curve in either direction with a large enough effect, not every such curve was filed as active;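 also: carbachol stimulus at about its EC50 of 1 µM final; % is scaled to controls: 0 for no effect and ±100 for the full control effect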); details: Jurkat NFAT-bla M1, carbachol, beta-lactamase ratio, 5 h; at 7.69 µM (top of the series) unless noted
Summary of the method: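 Jurkat cells carrying an NFAT-driven β-lactamase reporter and co-transfected muscarinic M1 receptor were treated with compound plus carbachol (1 uM final, an EC50 level) for 5 h at 37 °C. CCF4 loading followed for 1 h at RT; 460/530 nm ratio gave %activity.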

[3] = Stat Signaling Pathway (AID 446; active = well fitted curve in either direction with a large enough effect, not every such curve was filed as active;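 also: ME-180 cervical cancer cells given 40 pM IL-6 alongside compound; SIE-controlled beta-lactamase reporter measured as 460/530 nm FRET emission ratio; % is scaled to controls: 0 for no effect and ±100 for the full control effect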); details: ME-180 SIE beta-lactamase reporter, IL-6 stimulated, 5 h; series mostly up to 7.69 µM
Summary of the method: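 Compound effects on IL-6-induced STAT reporter activity were measured in ME-180 cells. After overnight culture, cells were co-treated with 40 pM IL-6 for 5 hrs before beta-lactamase substrate loading at room temperature.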

[4] = target: Glucocorticoid receptor (Homo sapiens) (UniProt P04150); test: GR-GFP Redistribution (AID 450;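 active = compounds whose dose series gives a full or clear partial fitted curve of increased nuclear translocation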; also: potency is read from the fitted curve at half-maximal effect); details: U2OS GR-GFP nuclear translocation, laser cytometry, 2 h
Chain of Glucocorticoid receptor (Homo sapiens) (P04150 whole entry, looked up, the tested form may be a part): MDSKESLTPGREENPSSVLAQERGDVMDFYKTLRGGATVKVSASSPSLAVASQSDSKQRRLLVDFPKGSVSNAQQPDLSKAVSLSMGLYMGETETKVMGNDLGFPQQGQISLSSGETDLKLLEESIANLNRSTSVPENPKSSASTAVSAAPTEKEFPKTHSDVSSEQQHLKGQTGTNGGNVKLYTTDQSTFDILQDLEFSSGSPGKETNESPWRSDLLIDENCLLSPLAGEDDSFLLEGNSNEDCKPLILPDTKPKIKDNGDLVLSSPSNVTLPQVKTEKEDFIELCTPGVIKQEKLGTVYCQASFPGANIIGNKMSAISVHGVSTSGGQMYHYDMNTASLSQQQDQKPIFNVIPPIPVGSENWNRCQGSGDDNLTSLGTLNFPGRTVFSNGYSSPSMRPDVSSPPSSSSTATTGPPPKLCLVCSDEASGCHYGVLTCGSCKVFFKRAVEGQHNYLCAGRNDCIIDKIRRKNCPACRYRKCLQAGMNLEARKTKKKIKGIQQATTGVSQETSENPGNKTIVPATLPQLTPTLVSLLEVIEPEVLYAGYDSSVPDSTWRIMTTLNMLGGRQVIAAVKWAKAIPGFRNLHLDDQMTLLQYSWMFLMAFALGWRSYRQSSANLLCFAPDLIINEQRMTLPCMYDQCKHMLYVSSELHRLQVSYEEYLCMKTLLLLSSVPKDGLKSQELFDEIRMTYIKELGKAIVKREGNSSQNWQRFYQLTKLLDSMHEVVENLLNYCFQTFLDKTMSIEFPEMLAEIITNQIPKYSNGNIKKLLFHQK

[5] = target: Glucocorticoid receptor (Homo sapiens) (UniProt P04150); test: GR-EFC Redistribution (AID 451; calls by dose curve; also: potency is read from the fitted curve at half-maximal effect); details: CHO-K1 GR-EFC translocation, beta-gal luminescence, 2 h
Summary of the method: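 CHO-K1 cells stably expressing nuclear-localized β-gal enzyme acceptor and GR fused C-terminally to the enzyme donor fragment; ligand-driven nuclear translocation restores β-gal by complementation. Compounds titrated up to 46 uM final, 2 h at 37 °C; luminescence read.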

[6] = target: Mitogen-activated protein kinase 10 (Mus musculus) (UniProt Q61831); test: JNK3 AlphaScreen Assay (AID 530; active = well fitted curve in either direction with a large enough effect, not every such curve was filed as active;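 also: kinase came from lysate of stimulated human HepG2 cells; signal reports phosphorylation of biotinylated GST-cJun 1-79 at Ser73 with 10 µM ATP; % is scaled to controls: 0 for no effect and ±100 for the full control effect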); details: JNK3 lysate, c-Jun phosphorylation; series mostly up to 57.1 µM
Summary of the method: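 Biotinylated GST-cJun(1-79) served as substrate for JNK3 in HepG2 lysates stimulated with IL-1beta and TNF-alpha. ATP was 10 uM final, pH 7.6. Ser73 phosphorylation was quantified by AlphaScreen (680 nm excitation).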

[7] = target: 3',5'-cyclic-AMP phosphodiesterase 4B (Homo sapiens) (UniProt Q07343); test: qHTS Assay for Inhibitors of PDE-IV (AID 607; active = well fitted activation curve with a large enough effect in the main read-out, with a control signal flat, not every such curve was filed as active; also: % of control where 0% means no effect); details: HEK293 ACTOne CNG channel cells, membrane potential fluorescence; series mostly up to 22.9 µM
Chain of 3',5'-cyclic-AMP phosphodiesterase 4B (Homo sapiens) (Q07343 whole entry, looked up): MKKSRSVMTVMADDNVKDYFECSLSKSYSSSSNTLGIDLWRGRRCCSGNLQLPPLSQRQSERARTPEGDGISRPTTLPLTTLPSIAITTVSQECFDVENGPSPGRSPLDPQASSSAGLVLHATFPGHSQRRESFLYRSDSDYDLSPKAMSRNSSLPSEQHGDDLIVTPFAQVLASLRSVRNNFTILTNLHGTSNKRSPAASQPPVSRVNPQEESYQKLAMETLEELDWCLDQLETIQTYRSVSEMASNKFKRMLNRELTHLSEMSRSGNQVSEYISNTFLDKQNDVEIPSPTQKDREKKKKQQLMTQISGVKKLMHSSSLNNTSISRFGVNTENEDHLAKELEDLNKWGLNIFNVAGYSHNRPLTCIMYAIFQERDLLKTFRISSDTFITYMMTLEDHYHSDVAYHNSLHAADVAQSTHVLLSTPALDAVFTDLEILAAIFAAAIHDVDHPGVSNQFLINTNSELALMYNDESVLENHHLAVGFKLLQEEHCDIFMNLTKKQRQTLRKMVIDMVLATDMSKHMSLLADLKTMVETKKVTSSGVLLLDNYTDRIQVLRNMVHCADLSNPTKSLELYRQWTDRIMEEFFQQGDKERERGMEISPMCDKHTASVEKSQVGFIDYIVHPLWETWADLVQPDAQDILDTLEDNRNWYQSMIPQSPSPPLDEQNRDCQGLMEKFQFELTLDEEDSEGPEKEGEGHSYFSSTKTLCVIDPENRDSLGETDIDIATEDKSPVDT
Summary of the method: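 ACTOne HEK293 cells carry a modified cAMP-gated CNG channel and express endogenous PDE4; plated 1000 cells/well, compounds up to 22.9 uM final. Membrane-potential dye fluorescence (ex 535/em 590) was read; parental cells received 10 uM forskolin + 100 uM RO 20-1724.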

[8] = target: Dual specificity protein kinase CLK4 (Homo sapiens) (UniProt Q9HAZ1); test: qHTS Assay for Inhibitors of CDC-like Kinase 4 (Kinase-Glo Assay) (AID 1770); details: recombinant Clk4, Kinase-Glo ATP depletion luminescence; series mostly up to 66.7 µM; also: nearly all actives have a fitted effect of over 65% in size; also: potency is read from the fitted curve at half-maximal effect
Chain of Dual specificity protein kinase CLK4 (Homo sapiens) (Q9HAZ1 whole entry, looked up): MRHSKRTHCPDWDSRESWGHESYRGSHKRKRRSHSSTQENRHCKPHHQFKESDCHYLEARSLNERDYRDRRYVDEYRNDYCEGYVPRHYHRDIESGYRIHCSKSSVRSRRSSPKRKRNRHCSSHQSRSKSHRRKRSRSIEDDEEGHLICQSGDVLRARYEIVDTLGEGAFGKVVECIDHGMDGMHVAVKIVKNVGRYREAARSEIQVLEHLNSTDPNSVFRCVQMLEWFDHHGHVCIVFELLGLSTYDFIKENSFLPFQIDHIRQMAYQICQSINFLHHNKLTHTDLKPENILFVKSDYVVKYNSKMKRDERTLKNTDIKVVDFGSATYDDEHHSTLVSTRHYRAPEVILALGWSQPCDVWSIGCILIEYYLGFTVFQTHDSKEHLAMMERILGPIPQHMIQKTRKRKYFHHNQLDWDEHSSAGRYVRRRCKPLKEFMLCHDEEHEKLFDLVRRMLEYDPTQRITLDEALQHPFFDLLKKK
Summary of the method: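 Inhibition was judged from remaining ATP, measured by Ultra-Glo luciferase bioluminescence after Clk4 (25 nM) had acted on RS peptide at 1 uM ATP for 4.5 hours, room temperature.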

[9] = target: Dual specificity protein kinase CLK4 (Homo sapiens) (UniProt Q9HAZ1); test: qHTS Assay for Inhibitors of CDC-like Kinase 4 (ADP-Glo Assay) (AID 1771); details: recombinant CLK4, ADP-Glo luminescence; series mostly up to 80 µM; also: nearly all actives have a fitted effect of over 70% in size; also: potency is read from the fitted curve at half-maximal effect
Summary of the method: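 In this ADP-Glo format, 1 uM ATP and 100 uM RS peptide served as substrates for 25 nM Clk4 in Mg2+/EGTA/DTT/Triton buffer; reactions ran 1 hr at room temperature before luminescent ADP quantification.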

[10] = target: Dual specificity protein kinase CLK4 (Homo sapiens) (UniProt Q9HAZ1); test: qHTS Assay for Inhibitors of CDC-like Kinase 4 (ADP-FP Assay) (AID 1795); details: Transcreener ADP fluorescence polarization; series mostly up to 50 µM; also: nearly all actives have a fitted effect of over 60% in size; also: potency is read from the fitted curve at half-maximal effect
Summary of the method: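 Inhibition of ADP formation by 6.25 nM Clk4 is measured using 1 uM ATP and 100 uM RS repeat peptide over one hour. Produced ADP displaces a fluorescent tracer from antibody, lowering polarization.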

[11] = target: Ubiquitin carboxyl-terminal hydrolase 1 (Homo sapiens) (UniProt O94782); test: Inhibitors of USP1/UAF1: Pilot qHTS (AID 504865); details: purified USP1/UAF1, Ub-rhodamine cleavage fluorescence; series mostly up to 54.9 µM;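 also: rhodamine fluorescence freed from ubiquitin-rhodamine substrate followed over time; top concentration of the series differs between compounds; % is scaled to controls: 0 for no effect and ±100 for the full control effect; nearly all actives have a fitted effect of over 35% in size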
Chain of Ubiquitin carboxyl-terminal hydrolase 1 (Homo sapiens) (O94782 whole entry, looked up): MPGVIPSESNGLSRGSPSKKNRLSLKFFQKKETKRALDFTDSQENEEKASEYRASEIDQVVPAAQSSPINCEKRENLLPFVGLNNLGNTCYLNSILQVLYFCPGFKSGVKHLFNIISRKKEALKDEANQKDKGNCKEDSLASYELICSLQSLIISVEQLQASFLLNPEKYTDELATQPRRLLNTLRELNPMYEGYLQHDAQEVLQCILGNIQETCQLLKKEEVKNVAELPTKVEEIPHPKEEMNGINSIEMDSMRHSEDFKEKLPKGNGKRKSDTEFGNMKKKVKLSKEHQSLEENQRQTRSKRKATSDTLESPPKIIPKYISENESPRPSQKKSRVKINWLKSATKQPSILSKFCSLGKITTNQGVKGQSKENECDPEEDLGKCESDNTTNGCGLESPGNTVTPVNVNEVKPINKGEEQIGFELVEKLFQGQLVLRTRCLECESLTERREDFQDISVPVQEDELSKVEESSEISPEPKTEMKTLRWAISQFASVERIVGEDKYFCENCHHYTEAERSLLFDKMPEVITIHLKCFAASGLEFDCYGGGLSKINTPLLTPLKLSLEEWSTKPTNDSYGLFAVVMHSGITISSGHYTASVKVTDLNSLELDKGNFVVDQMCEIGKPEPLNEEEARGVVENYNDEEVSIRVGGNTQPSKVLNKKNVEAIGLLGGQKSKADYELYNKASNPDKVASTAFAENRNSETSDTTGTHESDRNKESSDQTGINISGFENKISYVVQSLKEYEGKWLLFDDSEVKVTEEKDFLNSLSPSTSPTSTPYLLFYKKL
Summary of the method: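 Kinetic fluorescence assay: 1nM USP1/UAF1, 15 min compound preincubation, then 150nM Ub-Rho; 480/540 nm.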

[12] = AP1 Signaling Pathway (AID 357; active = well fitted curve in either direction with a large enough effect, not every such curve was filed as active;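 also: ME-180 reporter cells stimulated with EGF at its EC50 level; % is scaled to controls: 0 for no effect and ±100 for the full control effect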); details: ME-180 (cervical carcinoma) AP-1-bla reporter, EGF-induced, beta-lactamase ratio, 5 h; at 7.69 µM (top of the series) unless noted
Summary of the method: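 AP-1-bla ME-180 cells, Opti-MEM + 0.5% dialyzed FBS, plated overnight 37 °C. Cpd titration + EC50 EGF, 5 h 37 °C. CCF4 2.5 h RT; ex 405, em 460/530 ratio → %activity, AC50.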

[13] = target: Cytochrome P450 1A2 (Homo sapiens) (UniProt P05177); test: p450-cyp1a2 (AID 410; calls by dose curve; also: potency is read from the fitted curve at half-maximal effect); details: recombinant CYP1A2, luciferin-ME demethylation, luminescence; series mostly up to 57 µM
Chain of Cytochrome P450 1A2 (Homo sapiens) (P05177 whole entry, looked up): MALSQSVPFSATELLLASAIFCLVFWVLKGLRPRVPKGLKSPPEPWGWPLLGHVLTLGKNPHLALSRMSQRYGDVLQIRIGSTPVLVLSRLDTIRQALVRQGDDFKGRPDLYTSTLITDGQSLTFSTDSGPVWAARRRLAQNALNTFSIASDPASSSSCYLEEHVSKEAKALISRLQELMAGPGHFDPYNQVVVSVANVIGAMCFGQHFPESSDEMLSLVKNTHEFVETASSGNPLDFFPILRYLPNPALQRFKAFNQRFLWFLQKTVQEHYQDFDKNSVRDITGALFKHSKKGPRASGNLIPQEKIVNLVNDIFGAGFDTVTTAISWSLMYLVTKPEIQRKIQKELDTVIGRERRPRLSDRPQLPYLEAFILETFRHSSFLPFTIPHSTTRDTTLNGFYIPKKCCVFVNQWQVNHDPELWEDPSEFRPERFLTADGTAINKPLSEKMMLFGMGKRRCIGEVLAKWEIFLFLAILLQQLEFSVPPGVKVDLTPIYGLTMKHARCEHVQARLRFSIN
Summary of the method: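 Read-out is luminescence from luciferin produced by CYP1A2 demethylation of Luciferin-ME (100uM, at Km). Detection reagent stopped the 60 min NADPH-dependent reaction; signals were normalized to 57 uM furafylline.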

[14] = target: Cytochrome P450 3A4 (Homo sapiens) (UniProt P08684); test: qHTS Assay for Inhibitors and Substrates of Cytochrome P450 3A4 (AID 884); details: recombinant CYP3A4, Luciferin-PPXE luminescence; series mostly up to 57.1 µM; also: potency is read from the fitted curve at half-maximal effect; nearly all actives have a fitted effect of over 50% in size
Chain of Cytochrome P450 3A4 (Homo sapiens) (P08684 whole entry, looked up): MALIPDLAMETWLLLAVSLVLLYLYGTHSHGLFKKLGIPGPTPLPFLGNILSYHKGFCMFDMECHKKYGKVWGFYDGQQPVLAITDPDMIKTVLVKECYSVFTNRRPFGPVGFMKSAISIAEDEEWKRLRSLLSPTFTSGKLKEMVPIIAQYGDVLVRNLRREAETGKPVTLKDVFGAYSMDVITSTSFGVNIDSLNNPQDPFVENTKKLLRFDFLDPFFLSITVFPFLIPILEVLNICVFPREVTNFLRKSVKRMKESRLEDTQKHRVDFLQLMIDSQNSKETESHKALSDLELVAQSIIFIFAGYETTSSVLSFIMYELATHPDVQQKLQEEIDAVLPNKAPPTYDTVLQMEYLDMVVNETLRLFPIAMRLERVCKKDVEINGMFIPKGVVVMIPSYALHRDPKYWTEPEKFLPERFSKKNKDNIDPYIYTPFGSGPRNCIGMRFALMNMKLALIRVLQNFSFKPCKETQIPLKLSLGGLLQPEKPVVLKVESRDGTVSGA
Summary of the method: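 Luminescent readout of luciferin produced by CYP3A4 (20 nM) dealkylation of Luciferin-PPXE, 25 uM (its KM). NADPH-driven reaction ran 60 min at RT after 10 min compound preincubation; data scaled to 57 uM ketoconazole as 100% inhibition.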

[15] = target: Cytochrome P450 3A4 (Homo sapiens) (UniProt P08684); test: qHTS Assay for Activators of Cytochrome P450 3A4 (AID 885); details: recombinant CYP3A4, Luciferin-PPXE luminescence, 60 min; series mostly up to 57.1 µM; also: nearly all actives have a fitted effect of over 65% in size
Summary of the method: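 CYP3A4 activity: Luciferin-PPXE O-dealkylation, 25uM substrate, 200mM KPO4, RT throughout. Read-out is luciferase luminescence; higher values reflect activation.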

[16] = target: Cytochrome P450 2C19 (Homo sapiens) (UniProt P33261); test: qHTS Assay for Inhibitors and Substrates of Cytochrome P450 2C19 (AID 899); details: recombinant CYP2C19, luciferin-H EGE luminescence; series mostly up to 57.1 µM; also: potency is read from the fitted curve at half-maximal effect; nearly all actives have a fitted effect of over 60% in size
Chain of Cytochrome P450 2C19 (Homo sapiens) (P33261 whole entry, looked up): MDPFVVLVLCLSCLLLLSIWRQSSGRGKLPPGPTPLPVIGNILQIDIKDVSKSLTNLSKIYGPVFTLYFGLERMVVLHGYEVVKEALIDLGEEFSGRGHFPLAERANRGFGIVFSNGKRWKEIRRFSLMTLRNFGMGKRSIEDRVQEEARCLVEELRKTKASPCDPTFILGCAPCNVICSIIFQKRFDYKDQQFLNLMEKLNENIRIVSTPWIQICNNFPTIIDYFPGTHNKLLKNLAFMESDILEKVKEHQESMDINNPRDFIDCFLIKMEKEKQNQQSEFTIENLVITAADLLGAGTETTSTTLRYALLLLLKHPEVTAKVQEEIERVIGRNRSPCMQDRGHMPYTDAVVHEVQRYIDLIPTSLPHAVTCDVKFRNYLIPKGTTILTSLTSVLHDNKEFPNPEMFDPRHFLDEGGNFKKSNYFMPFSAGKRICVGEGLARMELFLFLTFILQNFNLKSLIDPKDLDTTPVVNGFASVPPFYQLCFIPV
Summary of the method: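 Human CYP2C19 (5nM) with Luciferin-H EGE at 10uM (its KM) in 50mM KPO4 was preincubated with compound for 10 min at 37C. NADPH regeneration started a 60 min 37C reaction. Luciferin was read by luminescence, normalized to 57uM ketoconazole.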

COc1ccc(Oc2ncc3nc(-c4ccccc4)c(=O)n(C[C@H]4CCCO4)c3n2)cc1
inactive: Potency [1] > 11.4 µM | activity change, negative = inhibition [2] -3.65% | outcome [3] | Potency [4] > 9.22 µM | Potency [5] > 46 µM | Potency [6] | Potency [7] | Potency [8] | Potency [9] | Potency [10] | Potency [11]

CN1CCN(c2ncc3nc(-c4ccccc4)c(=O)n(Cc4cccs4)c3n2)CC1
inactive: Potency [1] > 11.4 µM | activity change, negative = inhibition [12] 7.66% | activity change, negative = inhibition [2] -9.53% | outcome [3] | Potency [4] > 9.22 µM | Potency [5] > 46 µM | Potency [8] | Potency [9] | Potency [11]
active: Potency [13] 15.8 µM

O=c1c(CCc2ccccc2)nc2cnc(N3CCNCC3)nc2n1Cc1cccs1
inactive: Potency [1] > 11.4 µM | activity change, negative = inhibition [12] 7.64% | activity change, negative = inhibition [2] 3.16% | Potency [4] > 9.22 µM | Potency [5] > 46 µM | Potency [6] | Potency [8] | Potency [9] | Potency [10] | Potency [11]

COc1ncc2nc(-c3ccccc3)c(=O)n(CCc3ccccc3)c2n1
inactive: activity change, negative = inhibition [12] -6.17% | activity change, negative = inhibition [2] -3.72% | outcome [3] | Potency [5] > 46 µM | Potency [6] | Potency [8] | Potency [9] | Potency [10] | Potency [11]

c1cn(-c2ncnc3ccc(-c4ccoc4)cc23)cn1
active: Potency [13] 1.26 µM | Potency [14] 0.631 µM | Potency [8] 0.141 µM | Potency [9] 0.199 µM | Potency [10] 0.0708 µM
inactive: Potency [1] > 11.4 µM | activity change, negative = inhibition [2] -5.74% | outcome [3] | Potency [4] > 46 µM | Potency [5] > 46 µM | Potency [6] | Potency [7] | outcome [15] | Potency [11]

COc1ccccc1-c1nc(Nc2ccncc2)c2ccccc2n1
active: Potency [13] 0.316 µM | Potency [8] 14.1 µM | Potency [9] 12.6 µM | Potency [10] 14.1 µM
inactive: activity change, negative = inhibition [12] -6.27% | outcome [3] | Potency [4] > 46 µM | Potency [5] > 46 µM | Potency [6] | outcome [15] | Potency [11]

Clc1ccccc1-c1nc(-n2ccnc2)c2ccccc2n1
inactive: activity change, negative = inhibition [12] -5.23% | activity change, negative = inhibition [2] -17.9% | outcome [3] | Potency [4] > 46 µM | Potency [5] > 46 µM | Potency [6] | outcome [15] | Potency [11]
active: Potency [13] 0.158 µM | Potency [14] 0.501 µM | Potency [16] 7.94 µM | Potency [8] 1.26 µM | Potency [9] 2.24 µM | Potency [10] 1 µM
